# Data from PubChem BioAssay AID1159580 (chemical genetic matrix, 2015).
# Values joined by “and” are separate entries in the source; they are usually repeats but may differ in a detail not shown here. Equal entries are not always repeated. Out of some 5,500 compounds screened, about 2,000 (36%) were called active. Not shown: some 18% with an inconclusive outcome. Some of the results follow. Values without a mark were called inactive. Cut-off read from the data, not from the text of the source: active = normalized growth mostly below about 0.91 (no sharp cut-off); inconclusive = no clear call, values can overlap the other calls; inactive = mostly above about 0.92.
# Assay: chemical genetic growth profiling, strain panel (AID 1159580);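 note: tested at 20 µM; growth read once vehicle control cultures reached saturation at 30 °C; 1 = growth at the plate median or of vehicle wells; lower values mean less growth of the strain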
# Conditions: S. cerevisiae deletion strains, growth OD
smiles,measurement,setting,value
CC(C)c1c(O)ccc2c1CCC1[C@@](C)(CO)CCC[C@]21C (stereo partly specified),normalized growth,"locus YAL013W, strain DEP1, hits give low values",0.978
same,normalized growth,"locus YAL021C, strain ccr4, hits give low values",1.01
same,normalized growth,"locus YAL026C, strain drs2, hits give low values",1.01
same,normalized growth,"locus YAL030W, strain snc1, hits give low values",1.01
same,normalized growth,"locus YBL061C, strain skt5, hits give low values",1.01
same,normalized growth,"locus YBR009C, strain hhf1, hits give low values",1.04
same,normalized growth,"locus YBR021W, strain FUR4, hits give low values",0.945
same,normalized growth,"locus YBR023C, strain chs3, hits give low values",1.03
same,normalized growth,"locus YBR171W, strain sec66, hits give low values",1.02
same,normalized growth,"locus YBR229C, strain ROT2, hits give low values",0.958
same,normalized growth,"locus YBR231C, strain swc5, hits give low values",1.02
same,normalized growth,"locus YBR279W, strain paf1, hits give low values",1.02
same,normalized growth,"locus YCL011C, strain gbp2, hits give low values",1.02
same,normalized growth,"locus YCL016C, strain dcc1, hits give low values",1.02
same,normalized growth,"locus YCL029C, strain bik1, hits give low values",0.941
same,normalized growth,"locus YCL069W, strain vba3, hits give low values",1.02
same,normalized growth,"locus YCR088W, strain abp1, hits give low values",1.02
same,normalized growth,"locus YDL005C, strain med2, hits give low values",1.02
same,normalized growth,"locus YDL035C, strain GPR1, hits give low values",0.964
same,normalized growth,"locus YDL040C, strain nat1, hits give low values",1.01
same,normalized growth,"locus YDL074C, strain BRE1, hits give low values",0.834
same,normalized growth,"locus YDL101C, strain DUN1, hits give low values",0.947
same,normalized growth,"locus YDL134C, strain PPH21, hits give low values",0.911
same,normalized growth,"locus YDL185W, strain tfp1, hits give low values",0.975
same,normalized growth,"locus YDL192W, strain arf1, hits give low values",0.92
same,normalized growth,"locus YDR001C, strain nth1, hits give low values",1.01
same,normalized growth,"locus YDR069C, strain doa4, hits give low values",1
same,normalized growth,"locus YDR101C, strain arx1, hits give low values",0.967
same,normalized growth,"locus YDR137W, strain rgp1, hits give low values",0.885
same,normalized growth,"locus YDR150W, strain NUM1, hits give low values",0.983
same,normalized growth,"locus YDR159W, strain sac3, hits give low values",1.02
same,normalized growth,"locus YDR162C, strain NBP2, hits give low values",0.79 (active)
same,normalized growth,"locus YDR195W, strain ref2",1.05
same,normalized growth,"locus YDR297W, strain sur2, hits give low values",1.02
same,normalized growth,"locus YDR318W, strain mcm21, hits give low values",0.911 (active)
same,normalized growth,"locus YDR334W, strain swr1, hits give low values",1.03
same,normalized growth,"locus YDR335W, strain msn5, hits give low values",1.03
same,normalized growth,"locus YDR388W, hits give low values",0.957
same,normalized growth,"locus YDR392W, strain spt3, hits give low values",0.991
same,normalized growth,"locus YDR502C, strain sam2, hits give low values",0.898 (active)
same,normalized growth,"locus YEL003W, strain gim4, hits give low values",1.01
same,normalized growth,"locus YEL037C, strain rad23, hits give low values",1.02
same,normalized growth,"locus YEL061C, strain CIN8 (second series), hits give low values",1.03
same,normalized growth,"locus YEL061C, strain CIN8, hits give low values",0.971
same,normalized growth,"locus YER015W, strain faa2, hits give low values",1.02
same,normalized growth,"locus YER016W, strain bim1, hits give low values",1.01
same,normalized growth,"locus YER110C, hits give low values",0.971
same,normalized growth,"locus YER111C, strain swi4, hits give low values",1.04
same,normalized growth,"locus YER155C, strain BEM2 (second series), hits give low values",1.03
same,normalized growth,"locus YER155C, strain BEM2, hits give low values",0.966
same,normalized growth,"locus YER167W, strain BCK2, hits give low values",0.949
same,normalized growth,"locus YFR010W, strain ubp6, hits give low values",1.03
same,normalized growth,"locus YGL078C, strain dbp3, hits give low values",0.961
same,normalized growth,"locus YGL086W, strain mad1, hits give low values",0.898 (active)
same,normalized growth,"locus YGL167C, strain pmr1, hits give low values",1.01
same,normalized growth,"locus YGL173C, strain kem1, hits give low values",1.02
same,normalized growth,"locus YGL227W, strain vid30, hits give low values",1.02
same,normalized growth,"locus YGL240W, strain doc1, hits give low values",1.01
same,normalized growth,"locus YGL248W, strain PDE1, hits give low values",0.924
same,normalized growth,"locus YGL253W, strain hxk2, hits give low values",1.01
same,normalized growth,"locus YGR078C, strain PAC10, hits give low values",0.889
same,normalized growth,"locus YGR135W, strain pre9, hits give low values",0.93
same,normalized growth,"locus YGR252W, strain gcn5, hits give low values",0.88
same,normalized growth,"locus YHR013C, strain ard1, hits give low values",1.03
same,normalized growth,"locus YHR027C, strain rpn1, hits give low values",1.03
same,normalized growth,"locus YHR030C, strain SLT2, hits give low values",1.04
same,normalized growth,"locus YHR079C, strain IRE1 (second series), hits give low values",0.96
same,normalized growth,"locus YHR079C, strain IRE1, hits give low values",1.07
same,normalized growth,"locus YHR094C, strain hxt1, hits give low values",0.958
same,normalized growth,"locus YHR129C, strain ARP1, hits give low values",0.949
same,normalized growth,"locus YHR142W, strain chs7, hits give low values",1.01
same,normalized growth,"locus YHR200W, strain rpn10, hits give low values",0.931
same,normalized growth,"locus YIL066C, strain RNR3, hits give low values",0.94
same,normalized growth,"locus YIL073C, strain SPO22, hits give low values",0.871
same,normalized growth,"locus YIL125W, strain kgd1, hits give low values",0.973
same,normalized growth,"locus YIR030C, strain dcg1, hits give low values",0.954
same,normalized growth,"locus YJL092W, strain hpr5, hits give low values",1.01
same,normalized growth,"locus YJL095W, strain BCK1 (second series), hits give low values",1
same,normalized growth,"locus YJL095W, strain BCK1, hits give low values",0.811 and 1.03
same,normalized growth,"locus YJL115W, strain asf1, hits give low values",1.03
same,normalized growth,"locus YJL129C, strain trk1, hits give low values",0.961
same,normalized growth,"locus YJL134W, strain LCB3, hits give low values",0.973
same,normalized growth,"locus YJL154C, strain vps35, hits give low values",1.01
same,normalized growth,"locus YJL164C, strain tpk1, hits give low values",1.02
same,normalized growth,"locus YJL166W, strain qcr8, hits give low values",1.01
same,normalized growth,"locus YJL168C, strain set2, hits give low values",0.957
same,normalized growth,"locus YJL187C, strain SWE1 (second series), hits give low values",0.918
same,normalized growth,"locus YJR066W, strain TOR1, hits give low values",1.01
same,normalized growth,"locus YKL009W, strain mrt4, hits give low values",0.91
same,normalized growth,"locus YKL068W, hits give low values",0.965
same,normalized growth,"locus YKL085W, strain MDH1 (second series), hits give low values",0.961
same,normalized growth,"locus YKL085W, strain MDH1, hits give low values",0.961
same,normalized growth,"locus YKL160W, strain elf1, hits give low values",1.02
same,normalized growth,"locus YKL190W, strain CNB1, hits give low values",0.979
same,normalized growth,"locus YKR001C, strain vps1, hits give low values",0.895 (active)
same,normalized growth,"locus YKR026C, strain gcn3, hits give low values",1.02
same,normalized growth,"locus YKR091W, strain srl3, hits give low values",1.01
same,normalized growth,"locus YLL001W, strain dnm1, hits give low values",1.01
same,normalized growth,"locus YLL026W, hits give low values",1.01
same,normalized growth,"locus YLL041C, strain sdh2, hits give low values",1.03
same,normalized growth,"locus YLR027C, strain aat2, hits give low values",0.999
same,normalized growth,"locus YLR039C, strain RIC1, hits give low values",0.443 (active)
same,normalized growth,"locus YLR058C, strain SHM2, hits give low values",0.944
same,normalized growth,"locus YLR102C, strain apc9, hits give low values",0.959
same,normalized growth,"locus YLR113W, strain HOG1, hits give low values",0.996
same,normalized growth,"locus YLR221C, strain rsa3, hits give low values",1.01
same,normalized growth,"locus YLR258W, strain gsy2, hits give low values",1.03
same,normalized growth,"locus YLR262C, strain YPT6 (second series), hits give low values",0.842 (active)
same,normalized growth,"locus YLR262C, strain YPT6, hits give low values",0.397 (active)
same,normalized growth,"locus YLR268W, strain sec22, hits give low values",0.926
same,normalized growth,"locus YLR320W, strain mms22, hits give low values",1.01
same,normalized growth,"locus YLR330W, strain CHS5, hits give low values",0.951
same,normalized growth,"locus YLR342W, strain FKS1, hits give low values",1.01
same,normalized growth,"locus YLR357W, strain rsc2, hits give low values",1.08
same,normalized growth,"locus YLR370C, strain arc18, hits give low values",1.03
same,normalized growth,"locus YLR371W, strain rom2, hits give low values",0.97
same,normalized growth,"locus YLR384C, strain iki3, hits give low values",1.03
same,normalized growth,"locus YLR418C, strain cdc73, hits give low values",0.725 (active)
same,normalized growth,"locus YML016C, strain PPZ1, hits give low values",0.97
same,normalized growth,"locus YML032C, strain rad52, hits give low values",0.909
same,normalized growth,"locus YML120C, strain ndi1, hits give low values",1.02
same,normalized growth,"locus YML124C, strain tub3, hits give low values",0.959
same,normalized growth,"locus YMR058W, strain fet3, hits give low values",1.02
same,normalized growth,"locus YMR078C, strain ctf18, hits give low values",0.928
same,normalized growth,"locus YMR125W, strain sto1, hits give low values",1.03
same,normalized growth,"locus YMR129W, hits give low values",1.02
same,normalized growth,"locus YMR205C, strain PFK2, hits give low values",1.01
same,normalized growth,"locus YMR223W, strain ubp8, hits give low values",0.914
same,normalized growth,"locus YMR231W, strain pep5, hits give low values",1.04
same,normalized growth,"locus YMR307W, strain GAS1, hits give low values",0.7
same,normalized growth,"locus YNL067W, strain RPL9B, hits give low values",0.939
same,normalized growth,"locus YNL071W, strain lat1, hits give low values",1.02
same,normalized growth,"locus YNL183C, strain NPR1, hits give low values",0.994
same,normalized growth,"locus YNL209W, strain ssb2, hits give low values",1.02
same,normalized growth,"locus YNL233W, strain BNI4, hits give low values",0.885
same,normalized growth,"locus YNL248C, strain rpa49, hits give low values",1.04
same,normalized growth,"locus YNL250W, strain rad50, hits give low values",0.965
same,normalized growth,"locus YNL271C, strain bni1, hits give low values",0.961
same,normalized growth,"locus YNL298W, strain CLA4, hits give low values",0.951
same,normalized growth,"locus YNL307C, strain MCK1, hits give low values",0.885 (active)
same,normalized growth,"locus YNL322C, strain KRE1 (second series), hits give low values",1.03
same,normalized growth,"locus YNR049C, strain mso1, hits give low values",1.01
same,normalized growth,"locus YNR052C, strain pop2, hits give low values",0.92
same,normalized growth,"locus YOL012C, strain htz1",1.16
same,normalized growth,"locus YOL147C, strain pex11, hits give low values",0.942
same,normalized growth,"locus YOR001W, strain rrp6, hits give low values",1.02
same,normalized growth,"locus YOR061W, strain CKA2, hits give low values",0.964
same,normalized growth,"locus YOR069W, strain VPS5, hits give low values",0.965
same,normalized growth,"locus YOR070C, strain gyp1, hits give low values",1.01
same,normalized growth,"locus YOR080W, strain dia2, hits give low values",1.02
same,normalized growth,"locus YOR083W, strain WHI5, hits give low values",1.02
same,normalized growth,"locus YOR106W, strain vam3, hits give low values",1.04
same,normalized growth,"locus YOR136W, strain idh2, hits give low values",0.966
same,normalized growth,"locus YOR144C, strain elg1, hits give low values",0.961
same,normalized growth,"locus YOR184W, strain ser1, hits give low values",0.778 (active)
same,normalized growth,"locus YOR231W, strain MKK1, hits give low values",1.03
same,normalized growth,"locus YOR265W, strain rbl2, hits give low values",1
same,normalized growth,"locus YOR270C, strain vph1, hits give low values",1.01
same,normalized growth,"locus YOR290C, strain snf2, hits give low values",1.04
same,normalized growth,"locus YOR316C, strain cot1, hits give low values",0.956
same,normalized growth,"locus YPL051W, strain arl3, hits give low values",1.02
same,normalized growth,"locus YPL055C, strain LGE1, hits give low values",0.887
same,normalized growth,"locus YPL078C, strain atp4, hits give low values",1.04
same,normalized growth,"locus YPL106C, strain sse1, hits give low values",1.07
same,normalized growth,"locus YPL240C, strain hsp82, hits give low values",1.01
same,normalized growth,"locus YPL256C, strain CLN2, hits give low values",1.08
same,normalized growth,"locus YPR119W, strain clb2, hits give low values",0.948
same,normalized growth,"locus YPR141C, strain kar3, hits give low values",0.955
same,normalized growth,"locus YPR163C, strain tif3, hits give low values",0.883 (active)
same,normalized growth,"locus YPR167C, strain met16, hits give low values",0.953
same,normalized growth,"strain wtn01, hits give low values",0.945
